The full list was thinned out, with hits kept by preference.
RECQ1 inh: blocks DNA unwinding by human RECQ1; RECQ1 DNA unwinding, red fluorescence kinetic read; Potency, µM (doses to about 57.3 µM), for the others: at the highest dose activity, negative = inhibition, usual class: inhibitors; hit rate 0.54% among 240,000; AID 2549; P46063;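 also: plate controls were vehicle for no effect and no enzyme for full effect; nearly all actives have a fitted effect of over 30% in size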
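RECQ1T1 50 nM; forked duplex (20 bp + 30-nt ss tails) 200 nM, ATP 2 mM final; pH 8.0, 2 mM MgCl2, 2.5 ug/ml poly(dI-dC); 15 min compound preincubation; discontinuous kinetic read over 2 h at RT.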
JMJD2E inh: JMJD2E (human) inhibition. B2RXH2. JMJD2E catalytic domain, FDH-coupled NADH fluorescence (FDH is formaldehyde dehydrogenase). Potency, µM (highest dose often 57.1 µM), for inactives: top-dose activity change, negative = inhibition, usual class: inhibitors. hit rate 1.6% among 230,000. AID 2147; active = well fitted inhibition curve with a large enough effect, not every such curve was filed as active; inconclusive = small, poorly fitted or top-dose-only effect, or another doubt; inactive = no such curve, though single readings can be large or run the other way;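 also: 0% = wells with enzyme and -100% = buffer wells without enzyme; nearly all actives have a fitted effect of over 50% in size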
APEX1 inh: blocks human APE1 abasic DNA cleavage | recombinant APE1, TAMRA/BHQ-2 abasic DNA cleavage fluorescence | Potency, µM (top dose mostly 65.8 µM), without a hit: at the top dose activity change, negative = inhibition, actives largely listed as inhibitors | hit rate 0.35% among 350,000 | AID 2517;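 also: plate controls were vehicle for no effect and reference inhibitor for full effect; nearly all actives have a fitted effect of over 55% in size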
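Measures dequenching upon AP-site incision of a 5'-TAMRA/3'-BHQ-2 THF-containing duplex, 50 nM; human APE1 0.75 nM after 15 min room-temperature exposure to compound; kinetic three-point read at one-minute spacing.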
KAT2A inh: inhibitors of human GCN5L2 histone acetyltransferase; GCN5L2 HAT assay, ThioGlo1 CoA-SH fluorescence; hit rate 0.21% among 390,000; Q92830; Potency, µM (top dose mostly 58.9 µM), without a hit: top-dose activity change, negative = inhibition, hits mostly inhibitors
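Fluorescence readout, Ex340nm/Em540nm: ThioGlo1 (50uM final) reacts with free CoA thiol released as 20nM GCN5L2 acetylates H3(1-25) peptide (75uM) using acetyl-CoA (70uM). Compound and enzyme sat 15 min beforehand; 20 min room-temperature reaction.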
BLM inh: inhibitors of human Bloom syndrome helicase BLM | recombinant BLM DNA unwinding, fluorescence dequenching | Potency, µM (doses to about 56.1 µM), without a hit: at the top dose activity change, negative = inhibition, hits mostly inhibitors | hit rate 0.2% among 350,000 | AID 2528;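 also: plate controls were vehicle for no effect and no enzyme for full effect; nearly all actives have a fitted effect of over 35% in size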
L3MBTL1 block: L3MBTL1 (human) inhibition | AlphaScreen L3MBTL1–H3K9me1 peptide binding | AID 485360 | Q9Y468 | Potency, µM (doses to about 57.1 µM), for the others: top-dose activity, negative = inhibition, usual class: inhibitors | hit rate 0.66% among 230,000; also: nearly all actives have a fitted effect of over 60% in size
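Displacement of a biotinylated histone H3(1-15) peptide monomethylated at Lys9 (75 nM) from L3MBTL1 (50 nM) was measured by AlphaScreen after a 30 min room-temperature compound incubation; cefsulodin titration served as intraplate control.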
* marks the source's active call; other numbers are inactive results; i = inactive; ? = inconclusive; / = no result shown; ! = not active in a repeat; [ ] = another dose, or the depositor's remark. Unless noted, calls follow the shape of the dose curve; as a rule, active = well fitted curve in the direction sought with a large enough effect; inconclusive = small, poorly fitted or top-dose-only effect, or another doubt; inactive = no such curve, though single readings can be large; an effect the other way counts as inactive or inconclusive. Unless noted, % is scaled to controls: 0 for no effect and ±100 for the full control effect; potency is read from the fitted curve at half-maximal effect.

SMILES	RECQ1 inh	JMJD2E inh	APEX1 inh	KAT2A inh	BLM inh	L3MBTL1 block
S=c1[nH]c2ccccc2s1	-1%	20µM*	0%	20µM*	2%	/
O=C(O)C1(C(=O)O)CCC1	/	/	5%	-20%	/	9%
COc1ccc(-c2nnc3n2N=C(c2ccc(OC)c(OC)c2)CS3)c(OC)c1	-2%	/	-5%	/	-5%	/
CCOc1cc(/C=C(\C#N)C(N)=O)cc(CSc2ccccc2)c1O	-15%	/	-5%	34%	-6%	/
CCc1cc(=O)oc2cc(C)c(CN3CCCC(C)C3)c(O)c12 (centres undefined)	7.1µM*	?	14µM*	32µM*	?	11µM*
Cc1ccc2oc(-c3ccccc3C(=O)O)cc(=O)c2c1	-3%	?	1%	-11%	0%	4%
O=C(CNC(=O)c1cccs1)NCC(=O)OCc1ccccc1Cl	-3%	-4%	-1%	3.2µM*	-1%	38%
CN1CCN(C2CCN(Cc3ccc(O)c4ncccc34)CC2)CC1	/	/	7%	-2%	/	14µM*
O=C(Cc1cc(=O)oc2cc(O)ccc12)NCC1CCC(C(=O)O)CC1 (centres undefined)	-6%	?	17%	28µM*	0%	1%
CO[C@H]1C[C@H](O[C@H]2[C@H](C)[C@@H](O[C@@H]3O[C@H](C)C[C@H](N(C)C)[C@H]3O)[C@@H](C)C[C@]3(CO3)C(=O)[C@H](C)[C@@H](O)[C@@H](C)[C@@H](C)OC(=O)[C@@H]2C)O[C@@H](C)[C@@H]1O	/	/	-1%[21 µM]	/	/	/
CC(=O)OCC1OC(C#Cc2ccc(Br)cc2)C=CC1OC(C)=O (centres undefined)	4%[11.5 µM]	/	3%[12.4 µM]	/	3%[12.4 µM]	/
CCN(CC)c1ccc(N=Cc2ccccc2[N+](=O)[O-])cc1	-10%	5µM*	-1%	-11%	-9%	28µM*
COc1ccccc1NC(=S)NNC(=O)c1nn(C)c(C)c1Br	-19%	7.9µM*	-1%	0%	8%	17%
Cc1cccc(C2c3[nH]c4ccccc4c3CCN2C(=O)c2ocnc2C)n1 (centres undefined)	-3%	22µM*	5%	-4%	0%	-4%
O=c1n(CCCN2CCN(c3cccc(Cl)c3)CC2)nc2ccccn12	-7%	?	-4%	11µM*!	2%	4%
CCCc1cc(C(=O)NCC(C)C)no1	2%	6%	-4%	-9%	6%	-1%
CCOC(=O)CN1C(=O)N[C@H](c2ccc(Br)cc2)C(C(C)=O)=C1C	-5%	8%	32µM*	-3%	-6%	-13%
O=C(NCC1COCCO1)c1cc(COc2ccc(F)cc2F)on1 (centres undefined)	/	/	13%	0%	-1%	/
CCN(CC1CCCO1)C(=O)c1cc(COc2cc(C)c(Cl)c(C)c2)on1 (centres undefined)	/	/	3%	-19%	-6%	/
CCOC(=O)c1ccccc1NS(=O)(=O)c1ccc(N2CCCCS2(=O)=O)cc1	/	/	/	-5%	-3%	/
COc1cc(OC)c(-c2nn3c(-c4ccco4)nnc3s2)cc1OC	-4%	?	-11%	-24%	1%	-11%
COC(=O)c1cc(NC(=O)c2cccc(C(F)(F)F)c2)c(=O)oc1C/C=N/OCc1cccc(Cl)c1Cl	-4%	20µM*	7%	?	-15%	/
COC(=O)c1ccccc1NC(=O)c1ccc(-c2ccc(Br)cc2)o1	-1%	3.5µM*	8%	-2%	-3%	/
O=C(NN=Cc1ccc(F)cc1)c1cccc(S(=O)(=O)N2CCCC2)c1	/	/	21%	0%	/	33%
COc1ccc(Br)cc1CNC(=O)CCSCc1ccc(C)cc1	/	/	/	-3%	-11%	/
Cn1c(=O)c2c(nc(Br)n2Cc2nnc(N)s2)n(C)c1=O	-2%	-3%	8%	-7%	0%	/
CCN1C(=O)/C(=C/C=C2\N(CC)c3cc(S(=O)(=O)N(C)C)ccc3N2c2ccccc2)SC1=S	0.79µM*	-3%	-7%	-1%	50%	?
CCOc1ccccc1Nc1nnc(SCC(=O)Nc2ccc3[nH]c(=O)[nH]c3c2)s1	i	-28%	-11%	17%	-14%	-8%

Source: PubChem BioAssay (National Center for Advancing Translational Sciences (NCATS))
